Source: PubChem (National Center for Advancing Translational Sciences (NCATS))
D1 ag: Allosteric Agonists of the Human D1 Dopamine Receptor: qHTS; HEK293 T-REx D1 cells, calcium flux, agonist mode; activation, % at 2 µM; 360,000 tested, 1% active; AID 504660, 2011; in the data active = activation above about 30%; also: 0% is about no effect
Target sequence (P21728 whole entry, looked up): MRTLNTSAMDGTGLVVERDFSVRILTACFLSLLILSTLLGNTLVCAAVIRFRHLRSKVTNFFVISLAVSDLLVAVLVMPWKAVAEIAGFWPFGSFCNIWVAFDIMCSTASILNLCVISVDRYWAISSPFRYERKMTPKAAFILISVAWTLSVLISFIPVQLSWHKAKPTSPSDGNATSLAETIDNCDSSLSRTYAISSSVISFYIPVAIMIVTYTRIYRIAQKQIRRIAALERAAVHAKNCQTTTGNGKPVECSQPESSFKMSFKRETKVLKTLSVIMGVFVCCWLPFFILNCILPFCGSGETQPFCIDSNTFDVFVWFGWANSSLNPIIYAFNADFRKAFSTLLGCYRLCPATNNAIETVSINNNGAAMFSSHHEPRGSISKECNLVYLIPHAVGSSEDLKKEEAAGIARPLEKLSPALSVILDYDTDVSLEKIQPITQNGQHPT
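Inducible HEK293 T-REx D1 cells, force-coupled to calcium signalling, were plated at 4000 cells/well with tetracycline and held overnight at 30 C. After no-wash calcium dye loading, compound-evoked calcium rise over 180 s flagged agonists.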
D1 antagonist: Antagonist of Human D 1 Dopamine Receptor: qHTS | D(1A) dopamine receptor (Homo sapiens), P21728 | HEK293 TREx D1 cells, calcium flux, dopamine EC80; stronger effect = lower value | activity change, negative = inhibition, % at 10 µM | 360,000 tested, 3.2% active; in the data active = activity change below about -30%; also: % is scaled to controls: 0 for no effect and ±100 for the full control effect
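Allosteric or orthosteric antagonism assessed as attenuation of the calcium response to EC80 dopamine, added 180 s after compound, in induced HEK293 Trex D1 cells loaded with no-wash calcium dye.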
DRD3 antagonist: qHTS of D3 Dopamine Receptor Antagonist: qHTS | D3R cells, DiscoveRx beta-arrestin luminescence, antagonist mode; stronger effect = lower value | D(3) dopamine receptor (Homo sapiens), P35462 | 360,000 tested, 2.5% active | AID 652054, 2013 | max response, negative = inhibition, %; in the data active = max response below about -50%; inconclusive = no clear call, values can overlap the other calls; also: % is scaled to controls: 0 for no effect and ±100 for the full control effect
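Cells plated overnight at 1500 cells/well, then exposed to library compounds with dopamine controls for 90 minutes at 37 degrees C. DiscoveRx reagent added for 30–60 minutes at room temperature; luminescence read, quantitative HTS format.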
DRD3 agonist: qHTS of D3 Dopamine Receptor Agonist: qHTS. D(3) dopamine receptor (Homo sapiens), P35462. D3R DiscoveRx beta-arrestin cells, luminescence, 90 min. max activation, %. 410,000 tested, 0.58% active; in the data active = max activation above about 30%; also: 0% is about no effect
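Agonist-mode cell screen: cells plated at 1500/well and incubated overnight at 37 °C, then exposed to library compounds for 90 min at 37 °C. Detection reagent was added for 30–60 min at room temperature, and luminescence was read.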
D1 PAM: Potentiators of Human D1 Dopamine Receptor: qHTS. D(1A) dopamine receptor (Homo sapiens), P21728. HEK293 TREx D1 cells, calcium flux, dopamine EC20 potentiation. potentiation, % at 10 µM. 360,000 tested, 0.036% active; in the data active = potentiation above about 30%; also: 0% is about no effect
* = called active by the depositor; ? = inconclusive; / = no result shown; ! = not confirmed by another sample. Sampled rows, rich in hits. Any-hit rate of the full collection: about 6%.

SMILES	D1 ag	D1 antagonist	DRD3 antagonist	DRD3 agonist	D1 PAM
CCn1nccc1NC(=O)c1csc([C@@H]2O[C@H](CO)[C@H](O)[C@H](O)[C@H]2O)n1	/	/	?	37*	/
Oc1cc2c(cc1O)[C@@H](c1ccccc1)CNCC2	5	-91*	18	5	-6
COCCN(CC(=O)NCC1CCCO1)C(=O)CCC(=O)Nc1ccccn1 (centres undefined)	0	6	-11	-2	0
Cc1ccc(NC(=O)N2CCCC(c3ccccc3)C2)cc1 (centres undefined)	1	4	13	34*	0
CC(C)C[C@H](NC(=O)[C@H](Cc1ccccc1)NC(=O)c1cnccn1)B(O)O	/	/	/	7	/
COc1ccccc1CNC(=O)CN1C(=O)CSc2ccc(S(=O)(=O)N3CCCCC3)cc21	-3	-23	/	-9	-1
CSCCC(NS(=O)(=O)c1ccc2c(c1)oc(=O)n2C)C(=O)N1CCN(c2cccc(Cl)c2)CC1 (centres undefined)	10	0	/	-13	-6
CCc1ccc(-c2cc(C)no2)cc1S(=O)(=O)Nc1ccc(C)cn1	0	-45*!	-11	-2	2
CC(=O)c1cc(C#N)c(NCc2ccccc2)nc1C	12	-10	9	2	-4
Cc1cc(C)cc(C(=O)Nc2nnc(SCC(=O)NCC3CCCO3)s2)c1 (centres undefined)	0	-1	-4	-12	-3
COc1ccc(C(=O)NCC(=O)N2CCC(Cc3ccccc3)CC2)cc1OC	1	-9	0	5	-2
Cc1ccc(NC(=O)c2ccc(NCCCN3CCOCC3)c([N+](=O)[O-])c2)cc1Cl	0	2	-51*	-15	-4
CCOc1ccc(CNC2CCCCCCC2)cc1OC	7	-5	-15	-16	-2
Cn1c(=O)n(C)c2cc(/C=C(/C#N)C(=O)NCc3ccco3)ccc21	-1	3	-3	-4	-3
CCc1ccc(NC(=O)CC2C(=O)N(c3ccc(Cl)cc3)C(=O)N2Cc2ccco2)cc1 (centres undefined)	-2	-13	/	24	-2
Cc1ccc(-c2nn(-c3ccccc3)cc2/C=C/C(=O)Nc2nccs2)cc1	13	-31*	45	6	-5
CCS(=O)(=O)c1cccc(C(=O)N2CCN(c3nc4c(C)ccc(Cl)c4s3)CC2)c1	9	-26	/	9	-4
COc1ccc(/C=C2\Cc3ccccc3C2=O)cc1OC	0	-4	6	1	-8
CC(C)c1nnc(N2C(=O)c3oc4ccccc4c(=O)c3C2c2ccccc2F)s1 (centres undefined)	-1	5	/	9	0
Fc1cc(F)nc(NCc2ccccc2)n1	3	14	12	37*	1
CC(=O)c1ccc(N2C(=O)N(Cc3ccc(F)cc3)c3ccccc3S2(=O)=O)cc1	6	8	/	50*	-3
C#CCOCCOCCOCCNc1nc(N2CCN(C(=O)CCCCCCCCCCNC(=O)[C@H](CCCCN)n3cc(CCCC(=O)O)nn3)CC2)nc(N2CCN(C(=O)CCCCCCCCCCNC(=O)[C@@H]([C@H](C)O)n3cc(C)nn3)CC2)n1	44*	6	9	-5	6
CN(C(=O)CCN1C(=O)/C(=C/c2ccc(F)cc2)SC1=S)C1CCS(=O)(=O)C1 (centres undefined)	/	/	30	6	/
O=C(CSc1nc2ccccc2[nH]1)N1CCCCC1	1	7	-96*	-16	-2
O=C(NCCN1CCOCC1)c1cc(-c2cccc(Cl)c2)on1	2	-3	-22	-9	-4
SMILES	D1 ag	D1 antagonist	DRD3 antagonist	DRD3 agonist	D1 PAM
N#Cc1ccc(Cl)cc1NC(=O)COC(=O)[C@H](CCC(N)=O)NC(=O)c1ccc(F)cc1	2	-32*	0	-10	1
Cc1cccc(Cn2c(SCc3ccc(C(=O)NCc4ccccc4)cc3)nc3cccnc32)c1	9	-22	/	-29	-4
COc1ccc(CCNC(=O)CCc2c(C)c3cc4c(C)c(C)oc4cc3oc2=O)cc1OC	1	-9	/	6	-1
O=C(Nc1ccc(F)cc1)c1cccn1-c1nnc(N2CCCCC2)s1	7	-9	/	-20	-1
CCOC(=O)N1CCN(C(=O)CCn2c(=O)[nH]c3ccsc3c2=O)CC1	3	14	1	19	-5
CCCNC(=O)c1ccc2c(=O)c(O)c(C)[nH]c2c1	4	-6	21	33*	-5
Cc1ccc(Sc2c(C)nn(C(=O)c3ccc(Cl)cc3)c2C)cc1	2	-3	/	-8	0
CN(C)c1ccc(/C=C2/SC(=O)N(CCN=C3NS(=O)(=O)c4ccccc43)C2=O)cc1	40*	-16	6	3	1
CCSC1=NSC2=NC(=O)/C(=C\c3coc4ccccc4c3=O)C(=N)N12	325*	-43*	12	3	4
COc1cc2nc(SCc3cccc(Cl)c3)n3nc(CCn4nc(C)cc4C)nc3c2cc1OC	0	-1	/	-8	4
C=C(C)[C@@H]1CCC2(C(=O)O)CC[C@]3(C)[C@H](CC[C@@H]4[C@@]5(C)CCC(=O)C(C)(C)[C@@H]5CC[C@]43C)[C@@H]12 (some centres undefined)	0	-5	1	9	-4
COc1ccccc1C(=O)N1c2ccccc2C(C)(c2ccc(Cl)cc2)CC1(C)C (centres undefined)	5	4	/	-11	4
Cc1cc2c(s1)c1c(C)nn(Cc3ccccc3F)c(=O)c1n2C	1	20	/	/	3
COC(=O)c1c(-c2ccc(SC)cc2)sc2ccccc12	7	/	42	56*	-2
O=C(Cn1nc2ccccc2n1)N/N=C/c1cc([N+](=O)[O-])ccc1O	1	-3	-65*	1	-5
CC1CCN(CCCNC(=O)c2cc3c(=O)n(C)c4ccccc4c3n2C)CC1	0	11	-83*	-16	-1
CC(CN(C)Cc1ccccc1)OC(=O)c1cccc(F)c1 (centres undefined)	3	-4	-60*	-33	-1
Nc1c(-c2nc(-c3cccs3)no2)nnn1-c1ccc(Cl)cc1	1	-3	/	6	-6
CCCCCCn1c(=O)[nH]c2nc3cc(N)ccc3nc2c1=O	451*	-14	9	7	16
NC(=S)N/N=C/c1ccccc1	1	1	-9	4	-1
COC(=O)c1[nH]c2ccccc2c1NS(=O)(=O)c1ccc(F)c(C)c1	1	-48*	-9	-7	-7
COc1ccc(CCN(C)C(=S)NC(=O)c2ccc(F)cc2Cl)cc1OC	4	-56*	0	4	-3
CC1CCCN(CCCOc2ccc(Cl)cc2Br)C1 (centres undefined)	16	-52*	-68*	-9	-5
